# Source: PubChem BioAssay (National Center for Advancing Translational Sciences (NCATS))
# An excerpt weighted towards active compounds, which were near 19% of everything screened.
# TDP1 block = blocks human tyrosyl-DNA phosphodiesterase 1; recombinant TDP1, AlphaScreen DNA substrate cleavage; actives 0.28% (n = 350,000); Q9NUW8; Potency, µM (doses to about 130 µM), most hits filed as inhibitors; note: nearly all actives have a fitted effect of over 40% in size
# Target sequence (Q9NUW8 whole entry, looked up): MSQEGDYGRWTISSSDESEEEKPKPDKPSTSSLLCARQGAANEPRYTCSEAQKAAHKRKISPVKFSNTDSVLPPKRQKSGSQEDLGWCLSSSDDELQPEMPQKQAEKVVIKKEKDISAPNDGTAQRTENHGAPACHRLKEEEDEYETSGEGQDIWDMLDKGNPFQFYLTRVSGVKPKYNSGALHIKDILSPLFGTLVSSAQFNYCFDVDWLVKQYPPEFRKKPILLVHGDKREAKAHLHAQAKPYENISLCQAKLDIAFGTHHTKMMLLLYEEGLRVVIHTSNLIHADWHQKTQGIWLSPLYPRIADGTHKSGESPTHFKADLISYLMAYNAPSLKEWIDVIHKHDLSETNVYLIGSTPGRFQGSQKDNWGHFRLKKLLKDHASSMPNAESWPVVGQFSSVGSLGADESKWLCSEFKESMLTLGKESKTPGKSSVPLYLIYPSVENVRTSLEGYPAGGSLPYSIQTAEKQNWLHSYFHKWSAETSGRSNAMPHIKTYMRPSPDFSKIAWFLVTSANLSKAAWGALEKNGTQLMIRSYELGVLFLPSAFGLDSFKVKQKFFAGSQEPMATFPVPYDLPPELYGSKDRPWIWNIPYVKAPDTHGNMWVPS
#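 E. coli-derived human Tdp1, 1 nM final. Cpd preinc 15 min RT; substrate 15 nM final, 5 min RT; AS bead mix 10 ug/ml final, 10 min RT. Signal loss = tyrosine-FITC cleavage. No-enzyme wells = max signal.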
# HepG2 viability = HepG2 cytotoxicity, counter-screen for TGF-b inhibitors. HepG2 CAGA-GFP viability, ATP luminescence, 18 h. Potency, µM (series often up to 46.1 µM), hits mostly cytotoxic. actives 0.76% (n = 410,000). AID 588856
#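 CellTiter-Glo luminescence gave cytotoxicity after 18 hours at 37 degrees C. The cells were HepG2 CAGA-GFP in 1% FBS DMEM, stimulated with 500 pg/mL TGF-beta after compound addition. %Activity was normalised to no-cell wells (complete cell-killing) and DMSO (no toxicity), and curves were fitted and classified.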
# TGFb inhibitor = TGF-b pathway inhibition | HepG2 CAGA-GFP TGF-b/SMAD3 reporter, GFP fluorescence, 18 h; TGF-beta stimulated, 500 pg/mL final | Potency, µM (titrated, usually from 46.1 µM), actives largely listed as inhibitors | actives 1.2% (n = 410,000); note: nearly all actives have a fitted effect of over 65% in size
#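 HEPG2 CAGA-GFP, 1000 cells/well; 2 h settle, 37 C; cpd via pin tool; TGF-b 500 pg/mL final; 18 h, 37 C; GFP imaging ex488/em500-530; %Activity normalised to -TGF-b and +DMSO controls; CRC fit, curve class.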
# TDP1 cell noCPT = qHTS for Inhibitors of human tyrosyl-DNA phosphodiesterase 1 (TDP1): qHTS in cells in absence of CPT | DT40 Tdp1-/- hTDP1 cells, no CPT, ATP luminescence, 48 h | Potency, µM (titrated, usually from 46.2 µM), usual class: inhibitors | actives 15% (n = 420,000) | AID 686978, 2013; note: nearly all actives have a fitted effect of over 55% in size
#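 Chicken DT40 Tdp1-/- cells stably complemented with human TDP1 were seeded at 400 cells/well with DMSO in place of 20 nM camptothecin. After compound pinning, cells grew at least 48 hr at 37 °C; viability read by CellTiter-Glo luminescence.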
# DT40 TDP1 CPT = DT40-hTDP1 cell growth loss with CPT | chicken DT40 Tdp1-/-;hTDP1 cells + 20 nM CPT, ATP luminescence, 48 h | Potency, µM (top dose mostly 46.2 µM), actives largely listed as inhibitors | actives 12% (n = 420,000) | AID 686979; note: nearly all actives have a fitted effect of over 55% in size
#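 Chicken DT40 Tdp1-/- cells complemented with human TDP1, 400 cells/well, exposed to compounds plus 20 nM camptothecin for at least 48 h at 37 C; viability read as ATP content by CellTiter-Glo luminescence.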
# IL-1B inflam inh = inflammasome signaling inhibition, IL-1 beta readout; activity change, % at 57.5 µM; THP-1 LPS/ATP IL-1B secretion, AlphaLISA, 16 h; hits give low values; AID 743279; actives 4.7% (n = 360,000); in the data active = activity change below about -50%; inconclusive = mostly about -30% to -49%
#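 THP-1 cells pretreated 1 hr with compounds (up to 57.5 uM final), then stimulated with LPS (250 ng/mL final) plus ATP (1.25 mM final); secreted IL-1B measured by AlphaLISA after 16 hr, decreased signal indicating inhibition.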
# Numbers stand for hits; i = inactive; ? = inconclusive; nt = no result shown; [ ] = another dose, or the depositor's remark. Unless noted, calls come from the whole dose curve; as a rule, active = well fitted curve in the direction sought with a large enough effect; inconclusive = small, poorly fitted or top-dose-only effect, or another doubt; inactive = no such curve, though single readings can be large; an effect the other way counts as inactive or inconclusive.
SMILES,TDP1 block,HepG2 viability,TGFb inhibitor,TDP1 cell noCPT,DT40 TDP1 CPT,IL-1B inflam inh
O=C(NC(=S)N1CCN(c2ccc([N+](=O)[O-])cc2)CC1)c1ccccc1,i,i,i,3.26µM,?,i
COc1ccc(C2/C=C\CN(S(=O)(=O)c3ccc(C)cc3)CC(=O)N2Cc2ccc(F)cc2)cc1 (stereo unspecified),i,i,i,18.4µM,?,i
Cc1cccc(Nc2nnc(SCC(=O)c3c(N)n(C4CC4)c(=O)[nH]c3=O)s2)c1,i,i,i,?,i,i
COc1ccc(/C=N/NC(=O)c2ccc(Cn3cc([N+](=O)[O-])cn3)o2)cc1O,i,i,i,i,i,i
O=C(Nc1ccc(Nc2ccccc2)cc1)c1ccccc1F,nt,i,i,?,?,-97
Cc1c(NC(=O)c2cc(-c3cccs3)nc3ccccc23)c(=O)n(-c2ccccc2)n1C,i,i,i,21µM,?,-89
COc1ccc(CNC(=O)c2cnc3sc4cc(OC)ccc4n3c2=O)cc1,i,i,?,i,i,nt
COc1ccc(S(=O)(=O)NCc2ccccn2)cc1NC(=O)c1ccccc1C,i,i,i,4.61µM,4.11µM,i
CC(C)(C)C(=O)CC1(O)C(=O)N(Cc2ccc(Cl)cc2)c2ccccc21 (stereo unspecified),i,i,i,i,i,i
COC(=O)c1ccc(NC(=O)CN2CCC(NC(=O)c3ccccc3F)CC2)cc1,nt,i,i,?,i,i
COC(=O)c1c(-c2ccsc2)sc2ccc(-c3cc(OC)c(OC)c(OC)c3)cc12,i,i,i,9.2µM,?,i
O=C1C(Cl)=C(Nc2ccccc2O)C(=O)N1c1ccccc1,i,i,i,?,?,i
CCc1ccc(NC(=O)CSCc2nc(N)nc(Nc3ccccc3CC)n2)cc1,i,i,i,?,15µM,?
C[C@@H]1CCCCO[C@H](CN(C)C(=O)Nc2cccc3ccccc23)[C@@H](C)CN([C@H](C)CO)C(=O)c2cc(N(C)C)ccc2O1,nt,i,i,9.2µM,15µM,i
COc1ccc(C2=NN(C(=O)CSc3nccn3C)C(c3ccco3)C2)cc1 (stereo unspecified),i,i,i,?,18µM,i
CCOC(=O)c1sc2ccc(S(=O)(=O)N3CCCCC3)cc2c1N,i,i,i,?,14µM,i
CO/N=C(\C(=O)N[C@@H]1C(=O)N2C(C(=O)O)=C(CSc3nc(=O)c(O)nn3C)CS[C@H]12)c1csc(N)n1,nt,nt,nt,i,i,nt
COc1cccc(NC(=O)CCc2nnc3n(Cc4ccccc4Cl)c(=O)c4ccccc4n23)c1,i,i,?,?,16.4µM,nt
O=C(NNC(=O)C1CCN(Cc2cccc(F)c2)CC1)c1cccs1,i,i,i,i,i,i
CCOc1ccc(C2c3[nH]c4ccccc4c3CCN2C(=O)Cc2cccc(OCC)c2OCC)cc1 (stereo unspecified),i,i,i,?,?,nt
COc1ccc(-n2c(C)c([N+](=O)[O-])c3ccc(O)c(CN4CCCCC4)c32)cc1,i,i,i,?,16µM,-68
c1cnc(N2CCN(c3ncc4c(n3)CCNC4)CC2)nc1,i,i,i,i,i,nt
Cc1cc(C)n(-c2ccc(C(=O)OCC(=O)Nc3ccc(S(=O)(=O)N4CCCCC4)cc3)cc2)n1,i,i,i,?,23.1µM,i
CCN(CC)c1ccc(NC(=O)c2ccccc2F)cc1,i,i,i,23µM,?,i
COc1ccc(/C=N/NC(=O)c2nn(-c3ccc(Cl)cc3)c(=O)c3c(N)scc23)cc1,i,i,i,2.59µM,5.8µM,i
SMILES,TDP1 block,HepG2 viability,TGFb inhibitor,TDP1 cell noCPT,DT40 TDP1 CPT,IL-1B inflam inh
Cc1ccsc1/C=N/Nc1nc(=O)[nH]nc1C,i,11µM,?,15µM,21µM,i
O=C(Nc1ccc(F)c(Cl)c1)N1CCC2(CC1)Oc1ccccc1C(=O)N2Cc1ccccc1F,i,i,nt,12µM,?,nt
CCOc1ccccc1C(=O)N(CN1CCCC1=O)c1cccc(Cl)c1,i,i,i,9.2µM,14.6µM,i
NC(=S)N/N=C/C=C/c1ccccc1,i,i,i,5.8µM,5.8µM,i
Cc1cc(NC(=O)c2noc3c2CCCCC3)nn1Cc1ccc(Cl)cc1,i,i,i,i,i,i
COc1cc2c(cc1NC(=O)COc1cc(C)ccc1C)oc1ccccc12,i[12.3 µM],i,i,i,i,nt
CCc1nnc(NC(=O)c2cc(=O)c3cc(C)c(C)cc3o2)s1,i,i,i,i,i,nt
Nc1ncn(C2C[C@H](O)[C@@H](CO)O2)c(=O)n1 (stereo partly specified),i,nt,nt,nt,nt,nt
Cc1nnc(SCc2nc(N)nc(Nc3ccccc3)n2)s1,i,i,i,i,i,i
CCOc1ccc(CCNC(=O)c2cnc3sc(N4CCOCC4)nn3c2=O)cc1,i,i,i,i,?,nt
CC(=O)NC(c1ccc(F)c(F)c1)c1nc(-c2cnc3ccccc3c2)cs1 (stereo unspecified),nt,i,i,?,?,i
COc1cccc(NC(=O)CN(C2=NC3CS(=O)(=O)CC3S2)c2cccc(C)c2)c1 (stereo unspecified),nt,i,i,?,i,-65
COc1cc(OC)cc(-c2cc3nc(C)c(CCC(=O)Nc4ccc(F)c(Cl)c4)c(C)n3n2)c1,i,i,i,16µM,18µM,nt
Cc1ccc2nc(Cl)c3cc(C(=O)N4CCCC(C)C4)sc3c2c1 (stereo unspecified),i,i,i,?,?,nt
Cc1cc(C)cc(N2CCn3c2nc2c3c(=O)n(Cc3ccc(Cl)cc3)c(=O)n2C)c1,i,i,i,i,i,nt
CC(C)(C)OC(=O)N[C@@H](Cc1ccccc1)c1nnc(S(=O)(=O)Cc2cccc(F)c2)o1,i,i,11.2µM,1.3µM,1.3µM,-80.2
COc1cc(NC(=O)c2cc(-c3cccs3)on2)c(OC)cc1Cl,i,i,i,i,?,nt
CCCCc1nn2c(=O)cc(COC(=O)COc3ccc(C)cc3)nc2s1,i,i,i,i,i,nt
CSc1ccc(S(=O)(=O)Nc2ccccc2C(=O)N2CCOCC2)cc1,i,i,i,i,i,i
CCOc1ccc(CNCCSc2nnnn2C)cc1OC,i,i,i,i,i,nt
COc1cc(/C=N/NC(=S)NCCN2CCOCC2)cc(OC)c1OC,i,i,i,?,i,i
Cc1c(/C=N\NC(=O)c2c[nH]c3ccccc23)cnn1C,i,i,i,i,i,i
